{"source": "PubChem BioAssay (NCATS)", "key": {"[1]": {"assay": "Stat Signaling Pathway (AID 446; active means well fitted curve in either direction with a large enough effect, not every such curve was filed as active;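 further: ME-180 cervical cancer cells given 40 pM IL-6 alongside compound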)", "settings": "ME-180 SIE beta-lactamase reporter, IL-6 stimulated, 5 h; series mostly up to 7.69 µM", "how_it_was_run": "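IL-6/STAT signaling read in ME-180 cells via an SIE beta-lactamase reporter. Stimulus was 40 pM IL-6 (its AC50) for 5 hrs, so both activation and inhibition register.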"}, "[2]": {"assay": "Cytotoxicity counterscreen for NFkB agonists and antagonists (AID 624476);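 further: cells exposed to compound for 48 hours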", "settings": "NFkB reporter cell line viability counterscreen; series mostly up to 46.1 µM"}, "[3]": {"assay": "qHTS Assay for Identification of Small Molecule Agonists for NFkB Signaling Pathway. (AID 624478)", "settings": "NFkB pathway reporter cell assay, agonist mode, cells co-stimulated with 10 pM TNF alpha; series mostly up to 46.1 µM", "how_it_was_run": "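Cells carrying an NFkB response element-driven beta-lactamase gene are co-treated with compound and 10 pM TNF alpha for 5 h, and reporter activity is then read as 460 and 530 nm fluorescence.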"}, "[4]": {"assay": "qHTS Assay for Identification of Small Molecule Antagonists for NFkB Signaling Pathway. (AID 624479; calls by dose curve)", "settings": "NFkB pathway reporter cell assay, antagonist mode; series mostly up to 38.3 µM"}, "[5]": {"assay": "Cellular Toxicity (caspase-3) Renal Proximal Tubule (AID 667);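 further: cells exposed to compound for 16 hours at 37 °C before detection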", "settings": "renal proximal tubule cells, primary cells freshly taken from rat, solvent-only wells 0%, staurosporine 100%; series mostly up to 91.7 µM", "how_it_was_run": "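Caspase 3/7 activation measured by luminescent aminoluciferin release in primary rat proximal tubule cells after 16 hr compound exposure at 37 °C. AC50 from Hill-fitted concentration-response, scaled between DMSO and 10 uM staurosporine.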"}, "[6]": {"biological_target": "Androgen receptor (Homo sapiens) (UniProt P10275)", "sequence (P10275 whole entry, looked up)": "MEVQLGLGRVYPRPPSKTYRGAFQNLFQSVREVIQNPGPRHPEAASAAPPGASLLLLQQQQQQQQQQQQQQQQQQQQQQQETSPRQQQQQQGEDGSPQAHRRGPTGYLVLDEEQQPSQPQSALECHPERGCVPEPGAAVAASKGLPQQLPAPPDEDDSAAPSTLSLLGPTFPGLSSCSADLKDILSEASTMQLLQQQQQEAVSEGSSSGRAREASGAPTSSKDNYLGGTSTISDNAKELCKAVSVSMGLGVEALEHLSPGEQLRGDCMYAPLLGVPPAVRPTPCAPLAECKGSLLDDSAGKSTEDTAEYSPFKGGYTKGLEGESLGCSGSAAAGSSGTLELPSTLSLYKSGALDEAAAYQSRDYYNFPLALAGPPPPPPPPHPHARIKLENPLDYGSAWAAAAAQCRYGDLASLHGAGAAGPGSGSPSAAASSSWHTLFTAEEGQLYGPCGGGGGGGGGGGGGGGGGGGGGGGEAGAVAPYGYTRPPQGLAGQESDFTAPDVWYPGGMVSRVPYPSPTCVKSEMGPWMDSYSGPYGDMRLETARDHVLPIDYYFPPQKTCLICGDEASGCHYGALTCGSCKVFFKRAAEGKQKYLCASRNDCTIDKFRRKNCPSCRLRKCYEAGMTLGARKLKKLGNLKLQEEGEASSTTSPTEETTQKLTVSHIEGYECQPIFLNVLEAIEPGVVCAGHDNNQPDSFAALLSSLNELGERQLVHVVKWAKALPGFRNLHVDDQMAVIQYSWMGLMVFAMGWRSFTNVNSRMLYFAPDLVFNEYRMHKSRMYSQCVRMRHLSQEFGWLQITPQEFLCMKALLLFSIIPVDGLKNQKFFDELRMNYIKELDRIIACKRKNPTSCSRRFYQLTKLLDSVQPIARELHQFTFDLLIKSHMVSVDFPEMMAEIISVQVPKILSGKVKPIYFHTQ", "assay": "qHTS assay for small molecule agonists of androgen receptor signaling (AID 588515; active means well fitted curve in the direction sought with a large enough effect in the signal ratio, with a control signal flat; the % refers to the signal ratio)", "settings": "AR-UAS-bla HEK293, beta-lactamase ratio, agonist 16 h; hits give high values", "how_it_was_run": "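EC50 and efficacy came from Hill fits of titrations (up to 92 uM) normalized to 30 nM R1881 as 100% and DMSO as 0%. Compound exposure was 16 h at 37 C on AR-UAS-bla HEK293 cells, with a 405/460/530 nm CCF4 fluorescence read.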"}, "[7]": {"biological_target": "Androgen receptor (Homo sapiens) (UniProt P10275)", "assay": "qHTS assay for small molecule antagonists of androgen receptor signaling (AID 588516; active means well fitted curve in the direction sought with a large enough effect in the signal ratio, with a control signal flat, not every such curve was filed as active; the % refers to the signal ratio)", "settings": "AR-UAS-bla HEK293, beta-lactamase ratio, antagonist mode, 16 h; series mostly up to 76.8 µM", "how_it_was_run": "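Antagonist mode: inhibition of R1881-stimulated (10 nM final) bla reporter in GeneBLAzer AR HEK 293 cells, 16 h at 37C, compounds titrated. IC50 and efficacy from Hill-equation fits of 405/460–530 nm FRET ratios.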"}, "[8]": {"assay": "Cell Viability - MRC5 (AID 434; calls by dose curve;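 further: potency means the concentration at half of the fitted maximal effect; potency reflects cytotoxicity seen as loss of intracellular ATP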)", "settings": "MRC5 lung fibroblast viability, qHTS", "how_it_was_run": "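MRC5 normal human lung fibroblasts, 1500 cells/well, exposed to compound for 40 hr at 37 C. Cellular ATP was read by CellTiter-Glo luminescence; data normalized to DMSO and 100 uM tamoxifen, with AC50 from Hill fits.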"}, "[9]": {"biological_target": "Cytochrome P450 1A2 (Homo sapiens) (UniProt P05177)", "sequence (P05177 whole entry, looked up)": "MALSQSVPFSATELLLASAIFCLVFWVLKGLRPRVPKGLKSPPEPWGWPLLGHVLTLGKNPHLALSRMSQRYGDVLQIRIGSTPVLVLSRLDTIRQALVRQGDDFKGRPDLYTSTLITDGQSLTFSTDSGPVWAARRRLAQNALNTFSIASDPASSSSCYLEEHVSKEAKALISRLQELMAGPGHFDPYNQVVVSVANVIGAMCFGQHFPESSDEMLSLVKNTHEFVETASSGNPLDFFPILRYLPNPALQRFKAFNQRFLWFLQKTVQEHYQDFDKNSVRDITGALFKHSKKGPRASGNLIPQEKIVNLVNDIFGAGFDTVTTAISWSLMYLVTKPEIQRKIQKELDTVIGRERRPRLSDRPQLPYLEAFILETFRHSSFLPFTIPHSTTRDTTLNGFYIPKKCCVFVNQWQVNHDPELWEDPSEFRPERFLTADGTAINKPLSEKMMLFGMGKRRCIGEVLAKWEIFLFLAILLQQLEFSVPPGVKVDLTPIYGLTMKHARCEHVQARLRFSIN", "assay": "p450-cyp1a2 (AID 410; calls by dose curve; further: potency means the concentration at half of the fitted maximal effect)", "settings": "recombinant CYP1A2, luciferin-ME demethylation, luminescence; series mostly up to 57 µM", "how_it_was_run": "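Inhibition was calculated relative to 57 uM furafylline (full inhibition). The reaction used human CYP1A2 at 20nM with Luciferin-ME at its Km, 100uM, driven by an NADPH-regenerating system for 60 min at room temperature.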"}, "[10]": {"biological_target": "Glucocorticoid receptor (Homo sapiens) (UniProt P04150)", "sequence (P04150 whole entry, looked up, the tested form may be a part)": "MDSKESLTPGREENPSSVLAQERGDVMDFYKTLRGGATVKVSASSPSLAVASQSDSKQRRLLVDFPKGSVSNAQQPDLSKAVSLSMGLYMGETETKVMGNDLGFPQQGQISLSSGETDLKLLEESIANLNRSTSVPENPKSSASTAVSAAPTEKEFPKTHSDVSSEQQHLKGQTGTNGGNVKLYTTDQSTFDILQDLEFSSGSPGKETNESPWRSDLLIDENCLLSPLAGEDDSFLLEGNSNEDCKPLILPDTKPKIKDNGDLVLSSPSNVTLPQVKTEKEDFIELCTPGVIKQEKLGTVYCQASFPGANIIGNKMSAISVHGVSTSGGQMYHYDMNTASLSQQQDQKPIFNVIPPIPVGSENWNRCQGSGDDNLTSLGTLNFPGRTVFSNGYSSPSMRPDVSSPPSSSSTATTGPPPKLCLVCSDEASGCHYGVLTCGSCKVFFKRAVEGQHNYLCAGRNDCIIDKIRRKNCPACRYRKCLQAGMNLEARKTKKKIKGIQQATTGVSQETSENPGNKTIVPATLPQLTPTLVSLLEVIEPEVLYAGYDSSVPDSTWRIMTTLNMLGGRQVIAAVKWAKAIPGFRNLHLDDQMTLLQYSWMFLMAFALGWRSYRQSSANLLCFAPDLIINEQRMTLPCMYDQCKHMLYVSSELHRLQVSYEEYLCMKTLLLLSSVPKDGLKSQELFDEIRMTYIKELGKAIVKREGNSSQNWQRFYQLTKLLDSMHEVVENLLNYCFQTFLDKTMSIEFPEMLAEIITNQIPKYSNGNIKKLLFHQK", "assay": "GR-EFC Redistribution (AID 451; calls by dose curve; further: potency means the concentration at half of the fitted maximal effect)", "settings": "CHO-K1 GR-EFC translocation, beta-gal luminescence, 2 h", "how_it_was_run": "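CHO-K1 cells expressing nuclear EA and GR-ED fragments of b-gal; compounds titrated up to 46 uM final, 2 h at 37 C. GR nuclear translocation read as complemented b-gal luminescence after 1 h RT detection.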"}, "[11]": {"biological_target": "Cytochrome P450 2C9 (Homo sapiens) (UniProt P11712)", "sequence (P11712 whole entry, looked up)": "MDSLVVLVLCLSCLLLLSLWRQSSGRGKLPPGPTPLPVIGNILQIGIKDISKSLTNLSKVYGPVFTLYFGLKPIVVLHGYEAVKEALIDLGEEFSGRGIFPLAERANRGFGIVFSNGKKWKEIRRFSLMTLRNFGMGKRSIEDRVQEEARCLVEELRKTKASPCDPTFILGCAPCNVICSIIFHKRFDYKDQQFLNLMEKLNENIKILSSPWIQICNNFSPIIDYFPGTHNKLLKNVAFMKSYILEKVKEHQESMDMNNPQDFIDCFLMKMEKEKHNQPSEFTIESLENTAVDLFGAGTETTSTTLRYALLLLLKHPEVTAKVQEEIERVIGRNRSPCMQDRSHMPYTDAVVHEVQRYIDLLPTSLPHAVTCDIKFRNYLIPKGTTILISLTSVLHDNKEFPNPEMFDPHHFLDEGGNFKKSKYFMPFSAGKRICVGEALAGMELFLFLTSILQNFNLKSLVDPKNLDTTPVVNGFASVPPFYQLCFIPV", "assay": "qHTS Assay for Inhibitors and Substrates of Cytochrome P450 2C9 (AID 883); further: potency means the concentration at half of the fitted maximal effect; nearly all actives have a fitted effect of over 60% in size", "settings": "recombinant CYP2C9, luciferin-H luminescence, 60 min; series mostly up to 57.1 µM", "how_it_was_run": "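10nM CYP2C9 + 100uM Luciferin-H (=KM), 25mM KPO4; cpd 10 min 37C; NADPH regen, 60 min 37C; stop/detect with P450 Glo-Buffer 20 min; luminescence. Norm. to 57uM sulphaphenazole as full inhibition.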"}, "[12]": {"biological_target": "Cytochrome P450 2D6 (Homo sapiens) (UniProt P10635)", "sequence (P10635 whole entry, looked up)": "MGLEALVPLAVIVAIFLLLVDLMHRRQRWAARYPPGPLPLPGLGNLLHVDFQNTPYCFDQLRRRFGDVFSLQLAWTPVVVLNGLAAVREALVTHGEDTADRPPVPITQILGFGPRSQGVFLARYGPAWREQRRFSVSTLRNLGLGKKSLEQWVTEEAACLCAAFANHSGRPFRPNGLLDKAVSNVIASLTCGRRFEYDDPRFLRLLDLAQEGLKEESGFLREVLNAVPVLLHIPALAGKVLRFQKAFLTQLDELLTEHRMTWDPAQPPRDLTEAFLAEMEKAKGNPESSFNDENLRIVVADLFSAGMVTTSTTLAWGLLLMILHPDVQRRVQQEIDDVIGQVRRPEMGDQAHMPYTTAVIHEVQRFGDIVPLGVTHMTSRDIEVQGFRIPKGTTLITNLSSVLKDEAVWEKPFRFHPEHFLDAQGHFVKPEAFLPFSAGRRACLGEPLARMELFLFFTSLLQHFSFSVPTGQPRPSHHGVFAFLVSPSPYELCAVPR", "assay": "qHTS Assay for Inhibitors and Substrates of Cytochrome P450 2D6 (AID 891);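 further: luciferin methyl ether substrate demethylated by CYP2D6 with NADPH regeneration; nearly all actives have a fitted effect of over 60% in size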", "settings": "recombinant CYP2D6, luciferin-ME EGE luminescence; series mostly up to 57.1 µM", "how_it_was_run": "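Human CYP2D6 (5 nM) with 30 uM Luciferin-ME EGE (at Km) in 100 mM KPO4, compound preincubated 10 min, then NADPH regeneration system for 60 min at room temperature. Luciferin read by luminescence; normalized to 1.43 uM quinidine.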"}, "[13]": {"biological_target": "DNA dC->dU-editing enzyme APOBEC-3G (Homo sapiens) (UniProt Q9HC16)", "sequence (Q9HC16 whole entry, looked up)": "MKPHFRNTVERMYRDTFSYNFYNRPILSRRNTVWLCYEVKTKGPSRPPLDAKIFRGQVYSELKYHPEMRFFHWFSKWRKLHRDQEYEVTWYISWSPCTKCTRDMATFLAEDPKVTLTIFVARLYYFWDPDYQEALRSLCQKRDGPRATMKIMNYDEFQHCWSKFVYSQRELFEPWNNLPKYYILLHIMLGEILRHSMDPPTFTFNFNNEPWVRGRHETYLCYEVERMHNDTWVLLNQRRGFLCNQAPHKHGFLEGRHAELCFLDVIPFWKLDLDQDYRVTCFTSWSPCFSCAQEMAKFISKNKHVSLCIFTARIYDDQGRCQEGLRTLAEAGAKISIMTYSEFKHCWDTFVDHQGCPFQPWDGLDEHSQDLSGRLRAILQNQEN", "assay": "qHTS for inhibitors of Vif-A3G interactions: Validation (AID 588379)", "settings": "Vif-A3G protein interaction assay; series mostly up to 46.1 µM", "how_it_was_run": "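HeLa cells stably expressing Vif and A3G-eYFP, 700 cells/well, incubated overnight at 37 deg C, then exposed to compound overnight at 37 deg C. Inhibition of Vif-mediated degradation read as increased yellow fluorescence (Ex 488/Em 500-530) by laser-scanning cytometry.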"}}, "note": "“And” between values parts separate entries of the source, which are not always exact repeats. Equal entries are not always repeated. A number with no mark means an inactive call. Inconclusive results are not listed. A call without a number means that no potency is given here. The source made the active and inactive calls. Unless noted, the call rests on the fitted dose curve; in most records, active means well fitted curve in the direction sought with a large enough effect; inconclusive means small, poorly fitted or top-dose-only effect, or another doubt; inactive means no such curve, though single readings can be large; an effect the other way counts as inactive or inconclusive.", "data": [{"smiles": "CCC(C)n1ncn(-c2ccc(N3CCN(c4ccc(OCC5COC(Cn6cncn6)(c6ccc(Cl)cc6Cl)O5)cc4)CC3)cc2)c1=O", "note": "(stereo not drawn)", "values": [{"measurement": "outcome", "setting": "[1]", "value": "inactive"}, {"measurement": "outcome", "setting": "[2]", "value": "inactive"}, {"measurement": "outcome", "setting": "[3]", "value": "inactive"}, {"measurement": "outcome", "setting": "[4]", "value": "inactive"}]}, {"smiles": "O=S(=O)(O)c1ccccc1", "values": [{"measurement": "outcome", "setting": "[5]", "value": "inactive"}]}, {"smiles": "O=C(O)c1ccccc1C(c1ccc(O)cc1)c1ccc(O)cc1", "values": [{"measurement": "activation", "setting": "[6]", "value": "7.12% and 7.97%"}, {"measurement": "outcome", "setting": "[7]", "value": "inactive"}]}, {"smiles": "O[C@@H]([C@H](O)[C@@H](O)CBr)[C@@H](O)CBr", "values": [{"measurement": "Potency", "setting": "[8]", "value": "> 92", "unit": "µM"}]}, {"smiles": "O=c1cc(-c2cccc(O)c2)oc2c(O)c(O)ccc12", "values": [{"measurement": "Potency", "setting": "[9]", "value": "100 nM (active)"}, {"measurement": "Potency", "setting": "[10]", "value": "> 46", "unit": "µM"}, {"measurement": "Potency", "setting": "[11]", "value": "1.58 µM (active)"}, {"measurement": "Potency", "setting": "[12]", "value": "inactive"}, {"measurement": "outcome", "setting": "[13]", "value": "inactive"}]}]}
